25 compounds from PubChem BioAssay (NCI) can be followed below.

The panel holds about 83,000 compounds, 20% with a hit somewhere; the sample as a whole holds those more often.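 Single-concentration screen, 48 h exposure, 96-well plates. Endpoint: percent growth. Below 10 = active.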 A number with no mark means an inactive call. Calls of active or inactive are those of the source.

Some test systems named below: T-47D breast; BT-549 breast; MDA-MB-435 melanoma; SW-620 colon; MCF7 breast; HCT-116 colon; HCC-2998 colon; KM12 colon.
Holding throughout (experiment): NCI-60 one-dose screen, 48 h (100 = growth as untreated, 0 = no growth, -100 = all killed)
Conditions in all cases: 10 µM unless noted

For the compound `O=C(Cc1ccccc1)C(F)(F)F`, the growth with T-47D breast was 95.4%; with BT-549 breast, 97.5%; in the assay on MDA-MB-435 melanoma it was 104%; in the assay with SW-620 colon, 108%; in the assay on MCF7 breast, 103%; in the assay on HCT-116 colon, 95.5%. The growth with HCC-2998 colon is 108%; with KM12 colon, 103%.

As for `O=C(NOC(=O)c1ccccc1)c1ccccc1`, the growth in the assay on T-47D breast is 101%; in the assay with BT-549 breast it was 107%; with MDA-MB-435 melanoma, 96.4%; in the assay with SW-620 colon, 93.8%; in the assay on MCF7 breast it was 107%; with HCT-116 colon it was 95.7%. The growth with HCC-2998 colon is 112%; with KM12 colon, 101%.

Regarding `N#CC(=C1SCS1)[N+](=O)[O-]`, the growth with T-47D breast was 29.1%; in the assay with BT-549 breast it was -6.56% (active); in the assay on MDA-MB-435 melanoma, 16.4%; in the assay on SW-620 colon, 19.3%; in the assay on MCF7 breast, 16.7%; in the assay on HCT-116 colon, 35.8%. Also, the growth with HCC-2998 colon was 27%; in the assay with KM12 colon, 14.2%.

In the case of `CCOC(=O)c1cc(CC)sc1NC(=O)CC(C)=O`, the growth was 34.8% in the assay with T-47D breast; 27.3% in the assay with BT-549 breast; 68.8% in the assay on MDA-MB-435 melanoma; 49.7% in the assay on SW-620 colon; 15.9% in the assay on MCF7 breast; 26.5% with HCT-116 colon. In addition, the figures for the growth in the assay with HCC-2998 colon and with KM12 colon were 69.4% and 47.1%, respectively.

Regarding `CCNc1nnnn1CC`, the growth in the assay on T-47D breast was 106%; in the assay with BT-549 breast it was 110%; with MDA-MB-435 melanoma it was 107%; in the assay with SW-620 colon it was 104%; in the assay on MCF7 breast it was 95.7%; with HCT-116 colon it was 102%. Moreover, the growth in the assay on HCC-2998 colon and with KM12 colon was 110% throughout.

For `COC(=O)c1ccc(=O)c2nc3/c(=C/O)c(O)cc(=O)c3[nH]c12`, the growth in the assay with T-47D breast is 25.6%; in the assay on BT-549 breast, 5.85% (active); with MDA-MB-435 melanoma, 23.4%; in the assay on SW-620 colon, 29.5%; in the assay with MCF7 breast, 2.95% (active); with HCT-116 colon, -19% (active). The growth in the assay on HCC-2998 colon was 24.9%; in the assay on KM12 colon, 31.1%.

`Cc1nc(Sc2nc3ccc([N+](=O)[O-])cc3s2)sc1C`: the growth is 27% in the assay with T-47D breast; -10.4% (active) with BT-549 breast; 29.6% in the assay with MDA-MB-435 melanoma; 11.5% with SW-620 colon; 1.58% (active) with MCF7 breast; 2.1% (active) in the assay with HCT-116 colon. Moreover, the figures for the growth in the assay with HCC-2998 colon and in the assay with KM12 colon were 71.3% and 36.6%, respectively.

As to `CCCC[n+]1c(/C=C\c2c(OC)cc(OC)cc2OC)ccc2ccccc21`, the growth in the assay with T-47D breast is -3.69% (active); with BT-549 breast, 15.5%; in the assay on MDA-MB-435 melanoma, -41.2% (active); in the assay on SW-620 colon it was 5.08% (active); with MCF7 breast, 4.3% (active); in the assay on HCT-116 colon, 2.83% (active). For the same compound, the results for the growth in the assay with HCC-2998 colon and in the assay with KM12 colon were 2.5% (active) and -78.6% (active), respectively.

With `CCN(CC)c1ccc(/C=C\C(=O)c2ccc(NC(C)=O)cc2)cc1`, the growth in the assay with T-47D breast is 76.3%; in the assay with BT-549 breast, 94.8%; with MDA-MB-435 melanoma, 10.9%; in the assay with SW-620 colon, 42.5%; with MCF7 breast it was 71.3%; in the assay with HCT-116 colon, 58.6%. The values for the growth in the assay with HCC-2998 colon and in the assay on KM12 colon were 77.9% and 48.1%, respectively.

For `O=C1C=CC(=O)c2c(O)c(CO)c(CO)c(O)c21`, the growth in the assay on T-47D breast is 96.3%; with BT-549 breast, 97%; in the assay on MDA-MB-435 melanoma, 83.5%; in the assay with SW-620 colon it was 109%; in the assay with MCF7 breast, 96.9%; with HCT-116 colon, 74.7%. The growth in the assay with HCC-2998 colon is 108%; in the assay with KM12 colon, 115%.

Turning to `CCCCCCCCCCCCCCCCCC1=NCCCN1CCO`, the growth is 103% with T-47D breast; 99.9% in the assay with BT-549 breast; 115% with MDA-MB-435 melanoma; 98.9% with SW-620 colon; 86.7% in the assay with MCF7 breast; 114% in the assay on HCT-116 colon. Further, the growth was 93.4% with HCC-2998 colon and 106% in the assay on KM12 colon.

As for `O=C1c2ccccc2Cc2cccc(Cl)c21`, the growth with T-47D breast was 92.8%; in the assay with BT-549 breast it was 93.3%; with MDA-MB-435 melanoma, 120%; in the assay on SW-620 colon, 112%; with MCF7 breast, 96.1%; in the assay with HCT-116 colon, 97.4%. Further, the growth is 81% in the assay with HCC-2998 colon and 106% in the assay on KM12 colon.

With `O=C(c1ccccc1)C(Br)[N+](=O)[O-]` (stereo not given), the growth with T-47D breast is 65.3%; in the assay on BT-549 breast, 92.6%; in the assay on MDA-MB-435 melanoma, 96%; in the assay with SW-620 colon, 38.8%; in the assay on MCF7 breast, 58.8%; in the assay on HCT-116 colon, 63%. Also, the growth is 111% in the assay with HCC-2998 colon and 100% in the assay with KM12 colon.

On to `CCCCC(C=O)(C=C=C(C)C)CC` (stereo not given), for which the growth in the assay on T-47D breast is 111%; with BT-549 breast, 103%; in the assay with MDA-MB-435 melanoma, 99.1%; in the assay with SW-620 colon, 106%; with MCF7 breast, 90.9%; with HCT-116 colon it was 106%. Also, the growth in the assay with HCC-2998 colon and in the assay with KM12 colon was 109% throughout.

As for `COC(=O)c1cc([N+](=O)[O-])cc([N+](=O)[O-])c1Cl`, the growth with T-47D breast was -28.3% (active); in the assay with BT-549 breast it was 117%; in the assay on MDA-MB-435 melanoma, 81.7%; with SW-620 colon it was 31.7%; in the assay on MCF7 breast it was 45.1%; with HCT-116 colon, -42.8% (active). Besides, the growth with HCC-2998 colon is 106%; in the assay on KM12 colon it was 105%.

With `C(=N\Nc1ccc2ccccc2n1)/c1ccccn1`, the growth in the assay with T-47D breast is 18.9%; with BT-549 breast it was 43.9%; in the assay on MDA-MB-435 melanoma it was 37.5%; with SW-620 colon it was 23.5%; in the assay on MCF7 breast, 15.9%; in the assay with HCT-116 colon, 18.4%. Also, the results for the growth in the assay on HCC-2998 colon and with KM12 colon were 17.1% and 29.1%, respectively.

Take `S=C(SSC(=S)N1CCOCC1)N1CCOCC1`: the growth in the assay with T-47D breast was 79.8%; in the assay with BT-549 breast, 141%; with MDA-MB-435 melanoma it was 53.6%; in the assay with SW-620 colon, -57.5% (active); in the assay on MCF7 breast, 66.5%; with HCT-116 colon, 40.1%. The growth in the assay with HCC-2998 colon was 49.6%; in the assay with KM12 colon, 69.5%.

`O=C(c1ccc(O)c(Br)c1)c1ccc(O)c(Br)c1`: the growth is 106% in the assay on T-47D breast; 100% in the assay with BT-549 breast; 118% in the assay with MDA-MB-435 melanoma; 109% with SW-620 colon; 117% with MCF7 breast; 101% with HCT-116 colon. Also, the growth in the assay with HCC-2998 colon is 105%; with KM12 colon, 99.2%.

As to `CCN(CC)CC(O)c1cc(-c2ccc(Cl)cc2)nc2cc(Cl)ccc12` (stereo not given), the growth in the assay on T-47D breast was 12.9%; with BT-549 breast, 81.6%; in the assay on MDA-MB-435 melanoma, 13.1%; with SW-620 colon it was 31.5%; with MCF7 breast, -28.4% (active); in the assay on HCT-116 colon, -0.822% (active). In addition, the growth with HCC-2998 colon was 26.4%; in the assay with KM12 colon it was -36.6% (active).

On to `COc1ccc(NC(=O)/C(=C/N2C(=O)/C(=C/c3ccc(OC)c(OC)c3)NC2=S)C(C)=O)cc1`, for which the growth was 19.1% in the assay with T-47D breast; 55.2% in the assay with BT-549 breast; 72.2% in the assay on MDA-MB-435 melanoma; 83.6% with SW-620 colon; 40.9% with MCF7 breast; 73.7% in the assay with HCT-116 colon. Further, the results for the growth with HCC-2998 colon and in the assay with KM12 colon were 88.7% and 95.1%, respectively.

`Cc1ccccc1N=C(N)Nc1ccccc1C` (tested in a mixture with another compound): the growth was 76.6% in the assay on T-47D breast; 96.1% in the assay on BT-549 breast; 89.5% with MDA-MB-435 melanoma; 74.9% with SW-620 colon; 94.2% in the assay on MCF7 breast; 83.4% with HCT-116 colon. Besides, the growth was 97.8% in the assay on HCC-2998 colon and 64.6% in the assay on KM12 colon.

For the compound `O=C1C=Cc2ccccc2/C1=C/c1nc(-c2ccccc2)oc1O`, the growth is 65.5% in the assay on T-47D breast; 102% with BT-549 breast; 97.5% in the assay on MDA-MB-435 melanoma; 97.4% with SW-620 colon; 39.6% in the assay with MCF7 breast; 81.5% with HCT-116 colon. Besides, the results for the growth with HCC-2998 colon and in the assay on KM12 colon were 129% and 92.1%, respectively.

For `Cc1c(O)ccc(SC#N)c1C`, the growth in the assay on T-47D breast is 94%; in the assay on BT-549 breast, 104%; in the assay with MDA-MB-435 melanoma, 105%; in the assay with SW-620 colon, 103%; in the assay with MCF7 breast it was 116%; with HCT-116 colon, 88%. Also, the results for the growth in the assay with HCC-2998 colon and in the assay on KM12 colon were 96.5% and 97.2%, respectively.

`CCC1CCCCN1C(=S)N/N=C(\C)c1ccccn1` (stereo not given): the growth in the assay with T-47D breast was 4.58% (active); in the assay on BT-549 breast, 30.8%; in the assay on MDA-MB-435 melanoma it was 3.24% (active); in the assay with SW-620 colon, 9.32% (active); in the assay on MCF7 breast, 13%; in the assay on HCT-116 colon, 5.51% (active). Besides, the values for the growth with HCC-2998 colon and in the assay on KM12 colon were 17.9% and 4.56% (active), respectively.

In the case of `NNc1ccc(Cl)cc1Cl`, the growth is 52% with T-47D breast; 88.7% in the assay with BT-549 breast; 96.6% with MDA-MB-435 melanoma; 53.7% in the assay with SW-620 colon; 74.8% in the assay with MCF7 breast; 87.1% with HCT-116 colon. Also, the growth is 93.9% in the assay with HCC-2998 colon and 51.3% in the assay with KM12 colon.
